From PubChem BioAssay (NCI)
Compounds without any hit were thinned out: in the full panel of roughly 83,000, 20% have a hit.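 Percent growth is the endpoint: 0 to 100 indicates growth inhibition (40 means 60% inhibition), 0 means no net growth, and negative values indicate cell death.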 Calls of active or inactive are those of the source. Rule for the calls: active = growth percent below 10; inactive = the rest.

Experiments:
Assay in all cases: NCI-60 one-dose screen, 48 h (100 = growth as untreated, 0 = no growth, -100 = all killed)
DU-145 prostate = settings: 10 µM
K-562 leukemia = settings: 10 µM
MALME-3M melanoma = settings: 10 µM
MDA-MB-231 breast = settings: 10 µM
RXF 393 renal = settings: 10 µM
SF-268 CNS = settings: 10 µM
SF-295 CNS = settings: 10 µM
SF-539 CNS = settings: 10 µM
UACC-257 melanoma = settings: 10 µM
M14 melanoma = settings: 10 µM
HCT-15 colon = settings: 10 µM
HT29 colon = settings: 10 µM
SNB-75 CNS = settings: 10 µM
SNB-19 CNS = settings: 10 µM
U251 CNS = settings: 10 µM
PC-3 prostate = settings: 10 µM
SK-MEL-5 melanoma = settings: 10 µM
UACC-62 melanoma = settings: 10 µM unless noted
LOX IMVI melanoma = settings: 10 µM
SK-MEL-28 melanoma = settings: 10 µM

Measured: growth

c1cc2cccc3c4cccc5cccc(c(c1)c23)c54
inactive: DU-145 prostate 115% | K-562 leukemia 110% | MALME-3M melanoma 119% | MDA-MB-231 breast 94.4% | RXF 393 renal 106% | SF-268 CNS 101% | SF-295 CNS 118% | SF-539 CNS 99% | UACC-257 melanoma 125% | M14 melanoma 106% | HCT-15 colon 99.9% | HT29 colon 110% | SNB-75 CNS 88.5% | SNB-19 CNS 99.5% | U251 CNS 120% | PC-3 prostate 93.5% | SK-MEL-5 melanoma 102% | UACC-62 melanoma 93.2% | LOX IMVI melanoma 97.7%

O=C(O)C(Cc1ccccc1)C(=O)O
inactive: DU-145 prostate 113% | K-562 leukemia 108% | MALME-3M melanoma 115% | MDA-MB-231 breast 104% | RXF 393 renal 104% | SF-268 CNS 110% | SF-295 CNS 98.1% | SF-539 CNS 102% | UACC-257 melanoma 108% | M14 melanoma 104% | HCT-15 colon 103% | HT29 colon 123% | SNB-75 CNS 95.9% | SNB-19 CNS 106% | U251 CNS 108% | PC-3 prostate 94% | SK-MEL-5 melanoma 89.6% | UACC-62 melanoma 101% | LOX IMVI melanoma 100% | SK-MEL-28 melanoma 113%

CC(=O)Cc1ccc(-c2ccccc2)cc1
inactive: DU-145 prostate 107% | K-562 leukemia 108% | MALME-3M melanoma 77.1% | MDA-MB-231 breast 95.9% | RXF 393 renal 102% | SF-268 CNS 98% | SF-295 CNS 99.8% | SF-539 CNS 108% | UACC-257 melanoma 98.8% | M14 melanoma 109% | HCT-15 colon 103% | HT29 colon 111% | SNB-75 CNS 98.5% | SNB-19 CNS 101% | U251 CNS 98.3% | PC-3 prostate 97.1% | SK-MEL-5 melanoma 98.7% | UACC-62 melanoma 87.5% | LOX IMVI melanoma 100%

Cc1cc(C(C)(C)C)cc(C)c1Br
inactive: DU-145 prostate 121% | K-562 leukemia 111% | MALME-3M melanoma 135% | MDA-MB-231 breast 108% | RXF 393 renal 113% | SF-268 CNS 102% | SF-295 CNS 103% | SF-539 CNS 94.9% | UACC-257 melanoma 105% | M14 melanoma 98.5% | HCT-15 colon 109% | HT29 colon 113% | SNB-75 CNS 94.6% | SNB-19 CNS 106% | U251 CNS 113% | PC-3 prostate 75.3% | SK-MEL-5 melanoma 111% | UACC-62 melanoma 108% | LOX IMVI melanoma 96.1%

CCCCN(CCCC)CCCO
inactive: DU-145 prostate 110% | K-562 leukemia 114% | MALME-3M melanoma 129% | MDA-MB-231 breast 116% | RXF 393 renal 119% | SF-268 CNS 101% | SF-295 CNS 124% | SF-539 CNS 101% | UACC-257 melanoma 113% | M14 melanoma 108% | HCT-15 colon 100% | HT29 colon 126% | SNB-75 CNS 86.7% | SNB-19 CNS 112% | U251 CNS 116% | PC-3 prostate 180% | SK-MEL-5 melanoma 104% | UACC-62 melanoma 106% | LOX IMVI melanoma 101% | SK-MEL-28 melanoma 110%

O=C(O)COCC(=O)O
inactive: DU-145 prostate 103% | K-562 leukemia 116% | MALME-3M melanoma 83.6% | MDA-MB-231 breast 106% | RXF 393 renal 102% | SF-268 CNS 92.6% | SF-295 CNS 89.7% | SF-539 CNS 104% | UACC-257 melanoma 87.9% | M14 melanoma 111% | HCT-15 colon 103% | HT29 colon 105% | SNB-75 CNS 81.4% | SNB-19 CNS 108% | U251 CNS 94.7% | PC-3 prostate 97% | SK-MEL-5 melanoma 102% | UACC-62 melanoma 111% | LOX IMVI melanoma 101% | SK-MEL-28 melanoma 98.3%

COC(=O)Nc1nc2ccc(C(=O)c3ccc(F)cc3)cc2[nH]1
inactive: MALME-3M melanoma 57.5% | MDA-MB-231 breast 26.5% | SF-268 CNS 22.6% | M14 melanoma 15.6% | SNB-75 CNS 31% | SNB-19 CNS 33.5% | U251 CNS 14.3% | SK-MEL-5 melanoma 13.6% | UACC-62 melanoma 36% | LOX IMVI melanoma 28.4% | SK-MEL-28 melanoma 54.2%
active: DU-145 prostate -31% | K-562 leukemia -37% | RXF 393 renal -41.2% | SF-295 CNS -3.22% | SF-539 CNS -21.8% | UACC-257 melanoma -2.09% | HCT-15 colon 5.81% | HT29 colon 7.47% | PC-3 prostate 2.25%

NC(=S)N/N=C/c1ccc(N)cc1
inactive: DU-145 prostate 108% | K-562 leukemia 98.7% | MALME-3M melanoma 104% | MDA-MB-231 breast 97% | RXF 393 renal 107% | SF-268 CNS 97.1% | SF-295 CNS 102% | SF-539 CNS 103% | UACC-257 melanoma 82.9% | M14 melanoma 98.4% | HCT-15 colon 102% | HT29 colon 107% | SNB-75 CNS 96.1% | SNB-19 CNS 104% | U251 CNS 96.6% | PC-3 prostate 82.2% | SK-MEL-5 melanoma 99.8% | UACC-62 melanoma 95.8% | LOX IMVI melanoma 91.5%

Cc1cc(O)ccc1O
inactive: DU-145 prostate 114% | K-562 leukemia 94.1% | MALME-3M melanoma 101% | MDA-MB-231 breast 87.3% | RXF 393 renal 112% | SF-268 CNS 102% | SF-295 CNS 129% | SF-539 CNS 95.5% | UACC-257 melanoma 99.5% | M14 melanoma 96.4% | HCT-15 colon 108% | HT29 colon 114% | SNB-75 CNS 114% | SNB-19 CNS 112% | U251 CNS 107% | PC-3 prostate 97.7% | SK-MEL-5 melanoma 88.6% | UACC-62 melanoma 80.8% | LOX IMVI melanoma 92.5%

Nc1nc(OCc2ccccc2)c2[nH]cnc2n1
inactive: DU-145 prostate 99.2% | K-562 leukemia 80.4% | MALME-3M melanoma 98.3% | MDA-MB-231 breast 97.9% | RXF 393 renal 98.8% | SF-268 CNS 109% | SF-295 CNS 96.8% | SF-539 CNS 89.7% | UACC-257 melanoma 97.8% | M14 melanoma 90.6% | HCT-15 colon 63.7% | HT29 colon 105% | SNB-19 CNS 104% | U251 CNS 100% | PC-3 prostate 84.4% | SK-MEL-5 melanoma 94% | UACC-62 melanoma 86.1% | LOX IMVI melanoma 83.1%
active: SNB-75 CNS 8.69%

CC(=O)/C(Cc1ccccc1)=N/O
inactive: DU-145 prostate 115% | K-562 leukemia 85.5% | MALME-3M melanoma 104% | MDA-MB-231 breast 100% | RXF 393 renal 109% | SF-268 CNS 104% | SF-295 CNS 105% | SF-539 CNS 91.9% | UACC-257 melanoma 89.5% | M14 melanoma 94.8% | HCT-15 colon 99.7% | HT29 colon 92.9% | SNB-75 CNS 89.2% | SNB-19 CNS 98.9% | U251 CNS 94.9% | PC-3 prostate 84.9% | SK-MEL-5 melanoma 106% | UACC-62 melanoma 98.1% | LOX IMVI melanoma 94.2% | SK-MEL-28 melanoma 110%

Cc1ccc(C(O)C2CC2)cc1 (centres undefined)
inactive: DU-145 prostate 113% | K-562 leukemia 98.6% | MALME-3M melanoma 101% | MDA-MB-231 breast 105% | RXF 393 renal 102% | SF-268 CNS 108% | SF-295 CNS 97% | SF-539 CNS 96.7% | UACC-257 melanoma 89.5% | M14 melanoma 109% | HCT-15 colon 97.7% | HT29 colon 104% | SNB-75 CNS 88.9% | SNB-19 CNS 96.7% | U251 CNS 100% | PC-3 prostate 94.5% | SK-MEL-5 melanoma 103% | UACC-62 melanoma 98.8% | LOX IMVI melanoma 100% | SK-MEL-28 melanoma 106%

CCOC(=O)c1ccc(NC(=S)P(=O)(c2ccccc2)c2ccccc2)cc1
inactive: DU-145 prostate 113% | K-562 leukemia 56.2% | MALME-3M melanoma 108% | MDA-MB-231 breast 109% | RXF 393 renal 120% | SF-268 CNS 94.5% | SF-295 CNS 104% | SF-539 CNS 106% | UACC-257 melanoma 108% | M14 melanoma 97.7% | HCT-15 colon 98.5% | HT29 colon 111% | SNB-75 CNS 101% | SNB-19 CNS 106% | U251 CNS 99.2% | PC-3 prostate 80.1% | SK-MEL-5 melanoma 104% | UACC-62 melanoma 99.4% | LOX IMVI melanoma 84.8% | SK-MEL-28 melanoma 106%

C=CC(=O)OCCCCCCCC
inactive: DU-145 prostate 102% | K-562 leukemia 103% | MALME-3M melanoma 108% | MDA-MB-231 breast 109% | RXF 393 renal 120% | SF-268 CNS 102% | SF-295 CNS 104% | SF-539 CNS 99.5% | UACC-257 melanoma 96.7% | M14 melanoma 104% | HCT-15 colon 95% | HT29 colon 124% | SNB-75 CNS 91.2% | SNB-19 CNS 101% | U251 CNS 98.8% | PC-3 prostate 106% | SK-MEL-5 melanoma 110% | UACC-62 melanoma 102% | LOX IMVI melanoma 101% | SK-MEL-28 melanoma 110%

N#CCCN(CCCN1CCOCC1)CN1C(=O)c2ccccc2C1=O
inactive: DU-145 prostate 109% | K-562 leukemia 91.6% | MALME-3M melanoma 87.6% | MDA-MB-231 breast 113% | RXF 393 renal 98% | SF-268 CNS 115% | SF-295 CNS 98.6% | SF-539 CNS 110% | UACC-257 melanoma 107% | M14 melanoma 125% | HCT-15 colon 104% | HT29 colon 107% | SNB-75 CNS 87.7% | SNB-19 CNS 110% | U251 CNS 100% | PC-3 prostate 105% | SK-MEL-5 melanoma 96.8% | UACC-62 melanoma 107% | LOX IMVI melanoma 101% | SK-MEL-28 melanoma 101%

NC(=O)NC(=O)c1ccc(Cl)cc1
inactive: DU-145 prostate 116% | K-562 leukemia 101% | MALME-3M melanoma 92% | MDA-MB-231 breast 48.2% | RXF 393 renal 131% | SF-268 CNS 113% | SF-295 CNS 112% | SF-539 CNS 104% | UACC-257 melanoma 107% | M14 melanoma 96.1% | HCT-15 colon 105% | HT29 colon 94.3% | SNB-75 CNS 93.6% | SNB-19 CNS 111% | U251 CNS 106% | PC-3 prostate 96.5% | SK-MEL-5 melanoma 107% | UACC-62 melanoma 96.1% | LOX IMVI melanoma 103% | SK-MEL-28 melanoma 119%
